Screening data as filed in PubChem.
An excerpt weighted towards active compounds, which were near 8% of everything screened.
MCF10A rereplic: induces DNA re-replication in MCF 10a normal breast cells; AID 624296; MCF 10A DNA re-replication, Hoechst nuclear intensity, 48 h; 2.9% of 350,000 active; Potency, µM (series often up to 46.1 µM), most hits filed as activators; further: nearly all actives have a fitted effect of over 50% in size
KB-V1 cytotox: KB-V1 MDR subline cytotoxicity; AID 1347076; Potency, µM (series often up to 46.1 µM), most hits filed as cytotoxic; 3.4% of 400,000 active; KB-V1 MDR cells viability, CellTiter-Glo, 72 h; further: nearly all actives have a fitted effect of over 60% in size
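qHTS viability screen in drug-selected KB-V1 MDR cells: 72 h compound treatment at 37 degrees C, ATP luminescence end point.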
SW480 rerep: DNA re-replication induction in SW480 cells. SW480 DNA re-replication, Hoechst DNA content imaging, 48 h. Potency, µM (series often up to 46.1 µM), usual class: activators. 1.8% of 340,000 active. AID 624297; further: nearly all actives have a fitted effect of over 55% in size
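Hoechst fluorescence of nuclei (405 nm excitation, 500-530 nm emission) measured by plate-scanning imager after 48 hr compound exposure at 37 C; re-replication scored as increased number of nuclei with elevated intensity.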
KB-3-1 cytotox: kills parental KB-3-1 adenocarcinoma cells | KB-3-1 viability, CellTiter-Glo ATP luminescence, 72 h | Potency, µM (highest dose often 46.1 µM), most hits filed as cytotoxic | 1.4% of 400,000 active | AID 1347075; further: nearly all actives have a fitted effect of over 60% in size
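Viability of parental KB-3-1 cells, measured by CellTiter-Glo luminescence, followed a 72 h incubation at 37 °C with pinned compounds in phenol-red-free DMEM containing 10% FBS.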
HT1080NT lethal: kills 2HG-producing HT-1080-NT fibrosarcoma cells | HT-1080-NT fibrosarcoma viability, CellTiter-Glo ATP luminescence, 48 h | Potency, µM (titrated, usually from 46.1 µM), usual class: cytotoxic | 1.6% of 360,000 active | AID 686970;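 further: NT is the 2HG producing partner of a matched IDH1 knockdown line; nearly all actives have a fitted effect of over 55% in size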
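Toxicity toward the 2HG-producing NT line was scored as %Activity, normalised to DMSO and no-cell wells, from CellTiter-Glo luminescence after 48 hours' treatment.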
HT1080 IDH1KD tx: kills HT-1080 cells with IDH1 knockdown; Potency, µM (titrated, usually from 46.1 µM), usual class: cytotoxic; HT-1080 IDH1 knockdown viability, ATP luminescence, 48 h; AID 686971; 2% of 360,000 active
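Knockdown cells (IDH1KD HT-1080) received compounds 2 h after plating at 750 cells/well and were kept 48 h at 37 °C in 5% FBS RPMI. A CellTiter-Glo luminescence read gave % activity for curve fitting.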
A number is an active result; i = inactive; ? = inconclusive; nt = not tested or not shown; [ ] = another dose, or the depositor's remark. The call rests on the fitted dose curve; in most records, active means well fitted curve in the direction sought with a large enough effect; inconclusive means small, poorly fitted or top-dose-only effect, or another doubt; inactive means no such curve, though single readings can be large; an effect the other way counts as inactive or inconclusive.

SMILES	MCF10A rereplic	KB-V1 cytotox	SW480 rerep	KB-3-1 cytotox	HT1080NT lethal	HT1080 IDH1KD tx
Brc1ccc(C2Nc3cccc4cccc(c34)N2)o1	14.6µM	i	i	i	?	i[9.24 µM]
COc1ccc(C)cc1NC(=O)c1cc(S(=O)(=O)NC2CCCCCC2)ccc1F	nt	i	nt	i	nt	nt
COc1ccc(OC)c(-c2csc(NC(=O)Cn3[nH]c(=O)c4ccccc4c3=O)n2)c1	?	i	8.2µM	i	?	20.6µM
COc1ccc(-c2cc(C(=O)N3CC4(C)CC3CC(C)(C)C4)no2)cc1OC (centres undefined)	?	21µM	i	i	i	i
O=C(Nc1ccc(Br)cc1F)c1ccc2nc(CCc3ccccc3)oc2c1	nt	i	nt	i	nt	nt
NC(=S)N/N=C/c1ccc(-c2ccccc2)o1	0.73µM	?	i	i	i	i
COc1ccc(OC)c(-c2csc(NC(=O)Cc3ccc(F)cc3)n2)c1	?	i	?	i	?	?
COC(=O)c1ccc(C(=O)OC)c(NC(=S)N2CCCC2)c1	i	i	i	i	i	i
COc1ccc(CC(=O)NCC2CCCCC2)cc1OC	i	i	5.8µM	i	i	i
CNc1nc(Cl)nc2c1ncn2-c1ccccc1	i	6.5µM	i	15µM	i	i
C=CCC1(CC=C)CCCN1C(=O)c1cc(COc2ccc(F)c(F)c2)on1	i	i	i	i	i	i
CC(=O)CSc1nnc2c3ccccc3nc(C(C)(C)C)n12	?	i	?	i	i	i
O=C(c1ccccc1F)N1CCCC(c2ccccc2)C1 (centres undefined)	i	23µM	i	i	i	i
COc1ccc(N2CCN(C(c3ccc(F)cc3)c3sc4nc(-c5ccco5)nn4c3O)CC2)cc1 (centres undefined)	nt	i	nt	i	nt	nt
O=S(=O)(c1cccs1)N1CCN(c2nc(-c3cccs3)nc3ccccc23)CC1	nt	nt	nt	nt	i	i
CCc1ccc(NC(=O)C(CC)n2c(=O)c(C(F)(F)F)nc3ccccc32)cc1 (centres undefined)	nt	i	nt	i	nt	nt
COc1cccc(C(=O)Nc2c3c(nc4c2CCC4)CCCC3)c1	i	14.6µM	i	i	i	i
O/N=C\c1ccc(-c2ccccc2)o1	i	i	?	i	i	i
C[n+]1ccccc1N1CCN(c2ccccc2Cl)CC1	i	i	i	20.6µM	i	i
Cc1c(CN2CCC(CO)(CCOc3ccccc3)CC2)[nH]c2c(Cl)cccc12	?	?	?	?	21µM	18µM
COc1ccc(CCCc2nnc(SCC(=O)Nc3cccc(F)c3C)o2)cc1	nt	i	nt	i	nt	nt
COc1ccc(C(=O)OCC(=O)NCC2CCCCC2)cc1F	8.2µM	i	i	i	i	i
Cc1ccc(C(=O)NC(=S)Nc2ccc(S(=O)(=O)N3CCN(C)CC3)cc2)cc1	i	23µM	i	i	i	i
CC/C(=C(/CC)c1ccc(O)cc1)c1ccc(O)cc1	23.7µM	?	?	i	?	14.6µM
C/C=C1/NN(CCCN2CCN(c3cccc(Cl)c3)CC2)C(=O)N1CCOc1ccccc1	?	nt	i	nt	nt	nt
SMILES	MCF10A rereplic	KB-V1 cytotox	SW480 rerep	KB-3-1 cytotox	HT1080NT lethal	HT1080 IDH1KD tx
O=C(C[n+]1csc2ccccc21)c1ccc(I)cc1	nt	i	nt	i	nt	nt
COc1cc(/C=C(\C#N)c2nc3ccccc3[nH]2)ccc1OCc1ccccc1F	nt	i	nt	i	nt	nt
Cc1cccc(Cn2c(COc3ccccc3)nc3ccccc32)c1	nt	?	nt	i	nt	nt
CC(=O)c1ccc(N2CCN(C(=S)Nc3cccc(Cl)c3)CC2)cc1	i	23µM	i	i	i	i
Cc1nn(CCC(=O)NNC(=S)Nc2ccc(F)cc2)c(C)c1Br	i	i	i	i	i	i
C=CCn1c(SCc2csc(C)n2)nc2sc3c(c2c1=O)CCCC3	16µM	i	i	?	i	?
N#CCSc1nc2c(c(C3CC=CCC3)c1C#N)CCC2 (centres undefined)	21µM	i	i	i	i	i
Cc1nc(NC(=O)c2cccc(-c3cc4ccccc4oc3=O)c2)ccc1Br	21µM	?	i	?	i	i
O=C(CCc1nc(-c2ccccc2)no1)NC1CCCCC1	i	20.6µM	i	i	i	i
CC(=O)c1cccc(NC(=O)COc2ccccc2C(=O)Nc2ccccc2)c1	nt	i	nt	i	nt	nt
C=CCn1c(=O)c2c(nc3n2CCN3c2cccc(Cl)c2C)n(C)c1=O	i	8.2µM	i	i	i	i
CCCCCn1c(=N)n(CC(O)COc2cccc(C)c2)c2ccccc21 (centres undefined)	nt	?	nt	i	nt	nt
Cc1ccccc1NC(=O)c1ccc(CN(c2ccccc2)S(=O)(=O)c2ccccc2)cc1	i	10µM	i	i	i	i
C/C(=N\OCC(=O)Nn1c(C)nc2ccccc2c1=O)c1ccccc1	i	16µM	i	i	i	i
O=C(c1ccccc1)N(Cc1nc2ccccc2c(=O)[nH]1)C1CCCC1	?	?	i	i	i	i
CCOc1cc(CNC(=O)Cn2c(-c3cccs3)cc3cc(F)ccc32)ccc1OC	nt	12µM	nt	i	nt	nt
Cc1ccc(C(=O)N/C(=C/c2cccs2)C(=O)N2CCCCCC2)cc1	i	i	i	i	i	i
CCOc1ccccc1Nc1nnc(SCc2nnc(-c3cc(OC)c(OC)c(OC)c3)o2)s1	?	?	i	i	i	i
CCOC(=O)c1c(C)[nH]c(C)c1C(=O)CSc1nnnn1-c1ccccc1	i	?	i	i	i	i
CCOC(=O)c1ccccc1NC(=O)C1CCCO1 (centres undefined)	i	i	i	i	i	i
O=S(=O)(c1ccc(F)cc1)N(CCO)CC(O)Cn1c2ccccc2c2ccccc21 (centres undefined)	i	23µM	i	i	?	18µM
S=c1[nH]nc(-c2cc(-c3ccccc3)n[nH]2)n1/N=C/c1cccc(Cl)c1	23µM	i	?	i	i	i
O=C(/C(N=Nc1cccc(C(F)(F)F)c1)=C(/O)c1cccs1)C(F)(F)F	21µM	?	i	?	?	21µM
O=C(OCC1OC(OC(=O)c2cc(O)c(O)c(OC(=O)c3cc(O)c(O)c(O)c3)c2)[C@@H](OC(=O)c2cc(O)c(O)c(OC(=O)c3cc(O)c(O)c(O)c3)c2)C(OC(=O)c2cc(O)c(O)c(OC(=O)c3cc(O)c(O)c(O)c3)c2)C1OC(=O)c1cc(O)c(O)c(OC(=O)c2cc(O)c(O)c(O)c2)c1)c1cc(O)c(O)c(OC(=O)c2cc(O)c(O)c(O)c2)c1 (some centres undefined)	i	nt	i	nt	nt	nt
Cc1cccc(OCc2cc(-c3ccccc3)no2)c1C	i	?	i	i	i	i
O=c1[nH]c(/C(Cl)=C/c2cc(Cl)ccc2O)nc2cc(Cl)ccc12	14.6µM	14.6µM	i	?	i	i
CCc1ccc(CNC(=O)CN2C(=O)c3cccnc3Oc3ccc(C)cc32)cc1	nt	i	nt	i	nt	nt
COCCNC(=O)C(c1cccs1)N(Cc1cccs1)C(=O)Cn1nnc2ccccc21 (centres undefined)	?	i	i	i	i	i
